# ± gives the standard deviation.
# T1: HaloTag-ATRX ADD domain (163-292)
# T1 chain: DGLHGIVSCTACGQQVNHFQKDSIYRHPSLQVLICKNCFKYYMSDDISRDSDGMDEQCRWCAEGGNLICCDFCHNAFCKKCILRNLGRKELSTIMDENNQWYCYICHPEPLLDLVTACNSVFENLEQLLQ
# What was measured:
# Assay in all cases: peptide microarray binding signal (635 nm), min-max normalized on array (fraction of array maximum); higher = stronger binding
# Details in all cases: peptide region: H3 20-32
# [1] = molecular target: T1, HaloTag-ATRX ADD domain (163-292)
# Method in brief: (§1)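 Triplicate spots of histone 13-mer peptide–cellulose conjugates with a Cy3 tracer were printed on nitrocellulose and probed for 1 h at 4°C with biotin-labelled HaloTag reader fusions (10 nM to 1 μM) plus streptavidin-Alexa Fluor 647 or rabbit histone antibodies (1:10,000 to 1:2,000) plus anti-rabbit Alexa 647. An Axon GenePix 4000B read the 635 nm channel. Binding signal is the spot-triplicate mean intensity after min-max scaling within each library.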
# [2] = molecular target: HaloTag-ING2 PHD (mouse Ing2 200-280)
# Method in brief: as §1
# [3] = molecular target: anti-H3K4me3 antibody ab8580
# Method in brief: as §1
# [4] = molecular target: anti-H3K9me3 antibody ab8898
# Method in brief: as §1
# [5] = peptide modifications: H3K23me2 H3K27me3, binder concentration: 1:2,000 dilution
# [6] = peptide modifications: H3K23me2 H3K27me3, binder concentration: 1:10,000 dilution
# [7] = peptide modifications: H3K23me3 H3K27ac, binder concentration: 1:2,000 dilution
# [8] = peptide modifications: H3K23me3 H3K27ac, binder concentration: 1:10,000 dilution
# [9] = peptide modifications: H3R26cit H3K27me1, binder concentration: 1:2,000 dilution
# [10] = peptide modifications: H3R26cit H3K27me1, binder concentration: 1:10,000 dilution
# [11] = peptide modifications: H3K27me3, binder concentration: 1:2,000 dilution
# [12] = peptide modifications: H3K27me3, binder concentration: 1:10,000 dilution
# [13] = peptide modifications: H3K27me2, binder concentration: 1:2,000 dilution
# [14] = peptide modifications: H3K27me2, binder concentration: 1:10,000 dilution
# [15] = peptide modifications: H3K27me1, binder concentration: 1:2,000 dilution
# [16] = peptide modifications: H3K27me1, binder concentration: 1:10,000 dilution
# [17] = peptide modifications: H3K23me2, binder concentration: 1:2,000 dilution
# [18] = peptide modifications: H3K23me2, binder concentration: 1:10,000 dilution
# [19] = peptide modifications: H3K23me2 H3K27ac, binder concentration: 1:2,000 dilution
# [20] = peptide modifications: H3K23me2 H3K27ac, binder concentration: 1:10,000 dilution
# [21] = peptide modifications: H3K23me3, binder concentration: 1:2,000 dilution
# [22] = peptide modifications: H3K23me3, binder concentration: 1:10,000 dilution
# [23] = peptide modifications: H3R26cit H3K27ac, binder concentration: 1:2,000 dilution
# [24] = peptide modifications: H3R26cit H3K27ac, binder concentration: 1:10,000 dilution
binder,measurement,setting,value
LATKAARKSAPAT [H3 20-32 L A T Kme2 A A R Kme3 S A P A T],peptide microarray binding signal,"[1]; peptide modifications: H3K23me2 H3K27me3, binder concentration: 50 nM",0.0058 ± 9.2e-05
same,peptide microarray binding signal,"[1]; peptide modifications: H3K23me2 H3K27me3, binder concentration: 500 nM",0.00581 ± 0.00013
same,peptide microarray binding signal,"[2]; peptide modifications: H3K23me2 H3K27me3, binder concentration: 10 nM",0.01343 ± 4.8e-05
same,peptide microarray binding signal,"[2]; peptide modifications: H3K23me2 H3K27me3, binder concentration: 100 nM",0.0205 ± 0.00075
same,peptide microarray binding signal,[3]; [5],0.02482 ± 0.00013
same,peptide microarray binding signal,[3]; [6],0.0215 ± 0.00042
same,peptide microarray binding signal,[4]; [5],0.0892 ± 0.0073
same,peptide microarray binding signal,[4]; [6],0.0609 ± 0.0066
LATKAARKSAPAT [H3 20-32 L A T Kme3 A A R Kac S A P A T],peptide microarray binding signal,"[1]; peptide modifications: H3K23me3 H3K27ac, binder concentration: 50 nM",0.00665 ± 0.00019
same,peptide microarray binding signal,"[1]; peptide modifications: H3K23me3 H3K27ac, binder concentration: 500 nM",0.0131 ± 0.00029
same,peptide microarray binding signal,"[2]; peptide modifications: H3K23me3 H3K27ac, binder concentration: 10 nM",0.0614 ± 0.0049
same,peptide microarray binding signal,"[2]; peptide modifications: H3K23me3 H3K27ac, binder concentration: 100 nM",0.0929 ± 0.0012
same,peptide microarray binding signal,[3]; [7],0.18 ± 0.021
same,peptide microarray binding signal,[3]; [8],0.218 ± 0.01
same,peptide microarray binding signal,[4]; [7],0.11 ± 0.011
same,peptide microarray binding signal,[4]; [8],0.042 ± 0.002
LATKAARKSAPAT [H3 20-32 L A T K A A Rcit Kme S A P A T],peptide microarray binding signal,"[1]; peptide modifications: H3R26cit H3K27me1, binder concentration: 50 nM",0.0118 ± 0.0037
same,peptide microarray binding signal,"[1]; peptide modifications: H3R26cit H3K27me1, binder concentration: 500 nM",0.011 ± 0.002
same,peptide microarray binding signal,"[2]; peptide modifications: H3R26cit H3K27me1, binder concentration: 10 nM",0.0174 ± 0.00085
same,peptide microarray binding signal,"[2]; peptide modifications: H3R26cit H3K27me1, binder concentration: 100 nM",0.0171 ± 0.0017
same,peptide microarray binding signal,[3]; [9],0.00427 ± 0.00087
same,peptide microarray binding signal,[3]; [10],0.00576 ± 0.00078
same,peptide microarray binding signal,[4]; [9],0.00346 ± 0.0001
same,peptide microarray binding signal,[4]; [10],0.002249 ± 2.1e-05
LATKAARKSAPAT [H3 20-32 L A T K A A R Kme3 S A P A T],peptide microarray binding signal,"[1]; peptide modifications: H3K27me3, binder concentration: 50 nM",0.00602 ± 0.00022
same,peptide microarray binding signal,"[1]; peptide modifications: H3K27me3, binder concentration: 500 nM",0.008 ± 0.00041
same,peptide microarray binding signal,"[2]; peptide modifications: H3K27me3, binder concentration: 10 nM",0.0119 ± 0.00027
same,peptide microarray binding signal,"[2]; peptide modifications: H3K27me3, binder concentration: 100 nM",0.0118 ± 0.00043
same,peptide microarray binding signal,[3]; [11],0.0112 ± 0.0008
same,peptide microarray binding signal,[3]; [12],0.00907 ± 0.0011
same,peptide microarray binding signal,[4]; [11],0.0533 ± 0.0049
same,peptide microarray binding signal,[4]; [12],0.0225 ± 0.0027
LATKAARKSAPAT [H3 20-32 L A T K A A R Kme2 S A P A T],peptide microarray binding signal,"[1]; peptide modifications: H3K27me2, binder concentration: 50 nM",0.00292 ± 6.9e-05
same,peptide microarray binding signal,"[1]; peptide modifications: H3K27me2, binder concentration: 500 nM",0.003238 ± 2.5e-05
same,peptide microarray binding signal,"[2]; peptide modifications: H3K27me2, binder concentration: 10 nM",0.00567 ± 0.00012
same,peptide microarray binding signal,"[2]; peptide modifications: H3K27me2, binder concentration: 100 nM",0.00581 ± 0.00013
same,peptide microarray binding signal,[3]; [13],0.00193 ± 6.9e-05
same,peptide microarray binding signal,[3]; [14],0.00205 ± 3.8e-05
same,peptide microarray binding signal,[4]; [13],0.00153 ± 0.00012
same,peptide microarray binding signal,[4]; [14],0.00144 ± 3.7e-05
LATKAARKSAPAT [H3 20-32 L A T K A A R Kme S A P A T],peptide microarray binding signal,"[1]; peptide modifications: H3K27me1, binder concentration: 50 nM",0.00455 ± 9.6e-05
same,peptide microarray binding signal,"[1]; peptide modifications: H3K27me1, binder concentration: 500 nM",0.00714 ± 0.00042
same,peptide microarray binding signal,"[2]; peptide modifications: H3K27me1, binder concentration: 10 nM",0.00961 ± 0.00022
same,peptide microarray binding signal,"[2]; peptide modifications: H3K27me1, binder concentration: 100 nM",0.0148 ± 0.00019
same,peptide microarray binding signal,[3]; [15],0.00402 ± 0.00028
same,peptide microarray binding signal,[3]; [16],0.00405 ± 0.00025
same,peptide microarray binding signal,[4]; [15],0.00231 ± 0.00014
same,peptide microarray binding signal,[4]; [16],0.00208 ± 3.9e-05
LATKAARKSAPAT [H3 20-32 L A T Kme2 A A R K S A P A T],peptide microarray binding signal,"[1]; peptide modifications: H3K23me2, binder concentration: 50 nM",0.00671 ± 0.00021
same,peptide microarray binding signal,"[1]; peptide modifications: H3K23me2, binder concentration: 500 nM",0.0138 ± 0.00038
same,peptide microarray binding signal,"[2]; peptide modifications: H3K23me2, binder concentration: 10 nM",0.0263 ± 0.0081
same,peptide microarray binding signal,"[2]; peptide modifications: H3K23me2, binder concentration: 100 nM",0.0536 ± 0.02
same,peptide microarray binding signal,[3]; [17],0.00836 ± 0.0018
same,peptide microarray binding signal,[3]; [18],0.0156 ± 0.0071
same,peptide microarray binding signal,[4]; [17],0.00609 ± 0.0003
same,peptide microarray binding signal,[4]; [18],0.00479 ± 0.00052
LATKAARKSAPAT [H3 20-32 L A T Kme2 A A R Kac S A P A T],peptide microarray binding signal,"[1]; peptide modifications: H3K23me2 H3K27ac, binder concentration: 50 nM",0.008464 ± 6.7e-05
same,peptide microarray binding signal,"[1]; peptide modifications: H3K23me2 H3K27ac, binder concentration: 500 nM",0.01538 ± 0.00011
same,peptide microarray binding signal,"[2]; peptide modifications: H3K23me2 H3K27ac, binder concentration: 10 nM",0.0514 ± 0.0022
same,peptide microarray binding signal,"[2]; peptide modifications: H3K23me2 H3K27ac, binder concentration: 100 nM",0.0701 ± 0.0049
same,peptide microarray binding signal,[3]; [19],0.0156 ± 0.00055
same,peptide microarray binding signal,[3]; [20],0.0145 ± 0.00025
same,peptide microarray binding signal,[4]; [19],0.0072 ± 0.0012
same,peptide microarray binding signal,[4]; [20],0.00513 ± 0.00017
LATKAARKSAPAT [H3 20-32 L A T Kme3 A A R K S A P A T],peptide microarray binding signal,"[1]; peptide modifications: H3K23me3, binder concentration: 50 nM",0.00323 ± 0.00014
same,peptide microarray binding signal,"[1]; peptide modifications: H3K23me3, binder concentration: 500 nM",0.00476 ± 6.4e-05
same,peptide microarray binding signal,"[2]; peptide modifications: H3K23me3, binder concentration: 10 nM",0.00931 ± 0.00034
same,peptide microarray binding signal,"[2]; peptide modifications: H3K23me3, binder concentration: 100 nM",0.0181 ± 0.00055
same,peptide microarray binding signal,[3]; [21],0.0211 ± 0.0028
same,peptide microarray binding signal,[3]; [22],0.0168 ± 0.00023
same,peptide microarray binding signal,[4]; [21],0.0113 ± 0.0027
same,peptide microarray binding signal,[4]; [22],0.00634 ± 0.00064
LATKAARKSAPAT [H3 20-32 L A T K A A Rcit Kac S A P A T],peptide microarray binding signal,"[1]; peptide modifications: H3R26cit H3K27ac, binder concentration: 50 nM",0.00486 ± 0.00011
same,peptide microarray binding signal,"[1]; peptide modifications: H3R26cit H3K27ac, binder concentration: 500 nM",0.0109 ± 0.00038
same,peptide microarray binding signal,"[2]; peptide modifications: H3R26cit H3K27ac, binder concentration: 10 nM",0.0232 ± 0.0013
same,peptide microarray binding signal,"[2]; peptide modifications: H3R26cit H3K27ac, binder concentration: 100 nM",0.0235 ± 0.0022
same,peptide microarray binding signal,[3]; [23],0.0101 ± 0.00075
same,peptide microarray binding signal,[3]; [24],0.00553 ± 0.0019
same,peptide microarray binding signal,[4]; [23],0.00415 ± 0.0003
same,peptide microarray binding signal,[4]; [24],0.00288 ± 4.3e-05
